Inconclusive results are not listed. Activity calls are given as the source filed them. Unless noted, the call rests on the fitted dose curve; in most records, active means well fitted curve in the direction sought with a large enough effect in the repeat runs; inconclusive means weak or mixed curves; inactive means no such curve, though single readings can be large; an effect the other way counts as inactive or inconclusive.
Experiments:
[1] = qHTS assay to identify small molecule antagonists of the peroxisome proliferator-activated receptor delta (PPARd) signaling pathway - cell viability counter screen (AID 743213); further: nearly all actives have a fitted effect of over 50% in size; further: potency means the concentration at half of the fitted maximal effect
How it was run: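 In this counter screen, HEK293H cells carrying a UAS-beta-lactamase reporter are co-treated with test compounds and 300 nM L165041 (final) for 17 h at 37 C; cell viability is quantified by CellTiter-Glo luminescence.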

[2] = target: Bile acid receptor (Homo sapiens) (UniProt Q96RI1); assay: qHTS assay to identify small molecule antagonists of the farnesoid-X-receptor (FXR) signaling pathway (AID 743217; active means well fitted inhibition curve with a large enough effect in the signal ratio in the repeat runs, not every such curve was filed as active; the % refers to the signal ratio)
Sequence of Bile acid receptor (Homo sapiens) (Q96RI1 whole entry, looked up): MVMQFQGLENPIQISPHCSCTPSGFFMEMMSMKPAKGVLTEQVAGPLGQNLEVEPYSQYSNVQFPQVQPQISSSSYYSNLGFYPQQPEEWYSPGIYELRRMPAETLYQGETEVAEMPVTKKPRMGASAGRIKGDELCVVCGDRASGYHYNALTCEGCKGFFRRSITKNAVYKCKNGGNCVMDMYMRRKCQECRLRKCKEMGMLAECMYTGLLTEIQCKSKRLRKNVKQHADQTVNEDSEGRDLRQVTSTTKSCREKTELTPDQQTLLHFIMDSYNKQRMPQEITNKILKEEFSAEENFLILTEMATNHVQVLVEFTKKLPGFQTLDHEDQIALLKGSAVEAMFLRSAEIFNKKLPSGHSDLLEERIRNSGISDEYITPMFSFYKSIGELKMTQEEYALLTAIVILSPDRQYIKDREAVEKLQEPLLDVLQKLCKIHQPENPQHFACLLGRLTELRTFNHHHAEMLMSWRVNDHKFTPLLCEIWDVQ
How it was run: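 Quantitative HTS, beta-lactamase reporter format: FXR-UAS-bla HEK 293T cells co-treated 16 h at 37 °C with compounds and 50 uM final chenodeoxycholic acid, then read by B/G FRET fluorescence.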

[3] = qHTS assay to identify small molecule agonists of the farnesoid-X-receptor (FXR) signaling pathway - cell viability counter screen (AID 743218); further: nearly all actives have a fitted effect of over 45% in size; further: potency means the concentration at half of the fitted maximal effect
How it was run: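 Same-well cytotoxicity check on FXR-UAS-bla HEK 293T cells: 5 h attachment, 16 h compound at 37 C, CellTiter-Glo luminescence read at room temperature after 30 min.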

[4] = target: Bile acid receptor (Homo sapiens) (UniProt Q96RI1); assay: qHTS assay to identify small molecule agonists of the farnesoid-X-receptor (FXR) signaling pathway (AID 743220; active means well fitted activation curve with a large enough effect in the signal ratio in the repeat runs, not every such curve was filed as active; the % refers to the signal ratio)
How it was run: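 FXR-UAS-bla HEK 293T cells carrying a UAS-driven beta-lactamase reporter were plated for 5 h at 37C/5% CO2, then exposed to DMSO-dissolved Tox21 10K compounds for 16 h at 37C. A LiveBLAzer B/G FRET substrate was loaded for 2 h at room temperature before fluorescence reading.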

[5] = qHTS assay to identify small molecule antagonists of the farnesoid-X-receptor (FXR) signaling pathway - cell viability counter screen (AID 743221; active means well fitted cell-killing curve with a large enough effect in the repeat runs, not every such curve was filed as active; further: nearly all actives have a fitted effect of over 50% in size; further: potency means the concentration at half of the fitted maximal effect)
How it was run: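 Quantitative HTS of the Tox21 10K library run in parallel with the beta-lactamase reporter read. HEK 293T cells carrying a UAS-driven bla reporter got compound and 50 uM CDCA (final) for 16 h; ATP-based luminescence followed.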

[6] = target: Vitamin D3 receptor (Homo sapiens) (UniProt P11473); assay: qHTS assay to identify small molecule agonists of the vitamin D receptor (VDR) signaling pathway (AID 743222; calls by dose curve)
Sequence of Vitamin D3 receptor (Homo sapiens) (P11473 whole entry, looked up): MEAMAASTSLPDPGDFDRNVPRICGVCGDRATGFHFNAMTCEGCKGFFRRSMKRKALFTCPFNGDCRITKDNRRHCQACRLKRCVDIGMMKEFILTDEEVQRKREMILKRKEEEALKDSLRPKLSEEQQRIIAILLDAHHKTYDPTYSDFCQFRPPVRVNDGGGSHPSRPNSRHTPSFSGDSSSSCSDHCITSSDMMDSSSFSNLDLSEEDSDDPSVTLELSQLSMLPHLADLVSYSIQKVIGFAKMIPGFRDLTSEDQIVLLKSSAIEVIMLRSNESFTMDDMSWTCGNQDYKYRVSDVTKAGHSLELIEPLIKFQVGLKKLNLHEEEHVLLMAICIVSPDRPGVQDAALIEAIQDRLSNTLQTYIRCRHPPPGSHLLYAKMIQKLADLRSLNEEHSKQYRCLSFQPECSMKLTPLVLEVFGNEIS
How it was run: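 Using LiveBLAzer B/G FRET detection, agonism was scored in VDR-bla cells exposed overnight (16 h, 37C) to DMSO-dissolved compounds; substrate incubation was 2 h at room temperature.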

[7] = target: Vitamin D3 receptor (Homo sapiens) (UniProt P11473); assay: qHTS assay to identify small molecule antagonists of the vitamin D receptor (VDR) signaling pathway (AID 743223; active means well fitted inhibition curve with a large enough effect in the signal ratio in the repeat runs, not every such curve was filed as active; the % refers to the signal ratio)
How it was run: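 Fluorescence from LiveBLAzer B/G FRET substrate, read after 2 h at room temperature, reflects beta-lactamase reporter activity in VDR-bla cells treated 16 h at 37C with compounds and agonist 1alpha,25-dihydroxyvitamin D3 (3 nM final).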

[8] = qHTS assay to identify small molecule agonists of the vitamin D receptor (VDR) signaling pathway - cell viability counter screen (AID 743224); further: nearly all actives have a fitted effect of over 50% in size; further: potency means the concentration at half of the fitted maximal effect
How it was run: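 Counter screen for cytotoxicity: VDR-bla cells at 2,000 cells/well, 16 h compound exposure, then CellTiter-Glo luminescence after the beta-lactamase measurement.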

[9] = qHTS assay to identify small molecule antagonists of the vitamin D receptor (VDR) signaling pathway - cell viability counter screen (AID 743225); further: nearly all actives have a fitted effect of over 50% in size
How it was run: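 Cells (VDR-UAS-bla HEK 293T) are plated, rested 4 h at 37C, dosed with compound and 3 nM final 1-alpha,25-dihydroxy vitamin D3, and incubated 16 h. Viability is taken from CellTiter-Glo luminescence in the reporter wells.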

[10] = qHTS assay to identify small molecule agonists of the NFkB signaling pathway (AID 1159509; active means well fitted curve in the direction sought with a large enough effect in the signal ratio in the repeat runs, not every such curve was filed as active; the % refers to the signal ratio; further: series mostly up to about 61 µM)
How it was run: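 Pathway activation was measured in ME-180 cells stably expressing beta-lactamase under NF-kB response element control. Substrate cleavage was read as the 460/530 nm emission shift after 5 hr compound incubation.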

[11] = qHTS assay to identify small molecule agonists of the NFkB signaling pathway - cell viability counter screen (AID 1159515; calls by dose curve; further: series mostly up to about 61 µM; nearly all actives have a fitted effect of over 55% in size)
How it was run: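 Counter screen run alongside the NFkB-bla agonist assay: ME-180 reporter cells exposed to compounds for 5 hr, then lysed with CellTiter-Glo in the same wells. Luminescence, read after 30 min, reflects viable cells.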

[12] = qHTS assay to identify small molecule agonists of the endoplasmic reticulum stress response signaling pathway (AID 1159516; active means well fitted activation curve with a large enough effect in the signal ratio in the repeat runs, not every such curve was filed as active; the % refers to the signal ratio)
How it was run: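 For this screen, HeLa cells stably carrying beta-lactamase under the ER stress response element received test compounds, positive controls or DMSO for 5 hr at 37 C; B/G FRET substrate was then added and dual-wavelength emission recorded.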

[13] = qHTS assay to identify small molecule antagonists of the retinoid-related orphan receptor gamma (ROR-gamma) signaling pathway - cell viability counter screen (AID 1159520); further: nearly all actives have a fitted effect of over 50% in size
How it was run: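 Cytotoxicity was read from cellular ATP (CellTiter-Glo luminescence) after 16 hr at 37 C with 1 uM doxycycline induction. The inducer was added 2 hr after compound transfer to Tet-on ROR gamma CHO cells.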

[14] = target: Nuclear receptor ROR-gamma (Homo sapiens) (UniProt P51449); assay: qHTS assay to identify small molecule antagonists of the retinoid-related orphan receptor gamma (ROR-gamma) signaling pathway (AID 1159521; further: nearly all actives have a fitted effect of over 50% in size; further: potency means the concentration at half of the fitted maximal effect)
How it was run: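 RORγ antagonism is scored from reduced reporter luminescence in Tet-on CHO cells. Induction used 1 uM final doxycycline hyclate for 16 h at 37 C, following a 2 h compound exposure.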

[15] = qHTS assay to identify small molecule agonists of the AP-1 signaling pathway (AID 1159526; calls by dose curve)
[16] = qHTS assay to identify small molecule agonists of the peroxisome proliferator-activated receptor delta (PPARd) signaling pathway - cell viability counter screen (AID 743211); further: nearly all actives have a fitted effect of over 55% in size; further: potency means the concentration at half of the fitted maximal effect
How it was run: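 Viability of GeneBLAzer PPARd UAS-bla HEK293H cells was assessed after 17 h compound incubation at 37C, using CellTiter-Glo reagent added after the reporter read and luminescence recorded 30 min later.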

[17] = target: Peroxisome proliferator-activated receptor delta (Homo sapiens) (UniProt Q03181); assay: qHTS assay to identify small molecule agonists of the peroxisome proliferator-activated receptor delta (PPARd) signaling pathway (AID 743212; calls by dose curve;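 further: HEK293H cells with PPARd UAS beta-lactamase reporter GeneBLAzer system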)
Sequence of Peroxisome proliferator-activated receptor delta (Homo sapiens) (Q03181 whole entry, looked up): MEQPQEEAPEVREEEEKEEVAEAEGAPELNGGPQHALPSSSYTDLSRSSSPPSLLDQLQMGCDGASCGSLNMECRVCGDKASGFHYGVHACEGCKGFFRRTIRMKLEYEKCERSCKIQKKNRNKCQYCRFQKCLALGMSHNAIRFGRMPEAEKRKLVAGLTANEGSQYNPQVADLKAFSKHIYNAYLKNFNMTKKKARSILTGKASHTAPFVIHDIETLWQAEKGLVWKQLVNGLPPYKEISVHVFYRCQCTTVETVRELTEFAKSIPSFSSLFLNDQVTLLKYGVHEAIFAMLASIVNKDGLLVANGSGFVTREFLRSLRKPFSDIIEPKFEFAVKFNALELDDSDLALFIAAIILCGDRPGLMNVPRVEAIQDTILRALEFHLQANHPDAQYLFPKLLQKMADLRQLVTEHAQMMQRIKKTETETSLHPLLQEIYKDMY
How it was run: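 Beta-lactamase reporter readout: a ratiometric FRET signal from the LiveBLAzer substrate after 2 h at room temperature. Compound exposure at 37 °C in PPARδ-bla HEK293H cells driven by an upstream activator sequence.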

[18] = target: Peroxisome proliferator-activated receptor delta (Homo sapiens) (UniProt Q03181); assay: qHTS assay to identify small molecule antagonists of the peroxisome proliferator-activated receptor delta (PPARd) signaling pathway (AID 743215; active means well fitted inhibition curve with a large enough effect in the signal ratio in the repeat runs, not every such curve was filed as active; the % refers to the signal ratio;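 further: cells stimulated with agonist L165041 at 300 nM final during compound exposure; series mostly up to about 62 µM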)
How it was run: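 Screen format: qHTS, antagonist mode. HEK293H PPARd-bla cells received compound and 300 nM L165041 (final), 17 h, 37 C. Beta-lactamase detected via FRET substrate fluorescence, 2 h, room temperature.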

[19] = qHTS assay to identify small molecule agonists of the AP-1 signaling pathway - cell viability counter screen (AID 1159525; calls by dose curve; further: nearly all actives have a fitted effect of over 55% in size)
How it was run: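 Intracellular ATP by Cell Titer Glo luminescence (30 min, RT) in the same ME-180 AP-1-bla wells after the 5 h compound exposure at 37 °C. Normalised to tetra n-octyl ammonium bromide and DMSO controls.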

[20] = qHTS assay to identify small molecule agonists of the endoplasmic reticulum stress response signaling pathway - cell viability counter screen (AID 1159517; calls by dose curve)
How it was run: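 ESRE-bla HeLa cells (1,500/well) were plated overnight at 37 C and exposed to compounds for 5 hr. After the 2 hr beta-lactamase substrate read, CellTiter-Glo went into the same wells, and luminescence was read after 30 min at room temperature.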

Measured: Potency

CCN(CC)CCNC(=O)c1cc(Cl)c(N)cc1OC
not listed: [16] | [17] | [18] | [19] | [20]
inactive: all other assays above

O=C1OC[C@H](Cc2cccc(O)c2)[C@H]1Cc1cccc(O)c1
not listed: [2] | [4] | [7] | [8] | [19] | [20]
inactive: all other assays above

C=CC(=O)O
not listed: [2] | [4] | [7] | [8] | [19] | [20]
inactive: all other assays above

CN1C(CSCC(F)(F)F)Nc2cc(Cl)c(S(N)(=O)=O)cc2S1(=O)=O (stereo not given)
not listed: [2] | [4] | [7] | [8] | [13] | [18] | [20]
inactive: all other assays above

Nc1ccn([C@H]2CS[C@@H](CO)O2)c(=O)n1
inactive: [16] | [1] | [3] | [5] | [10] | [11] | [12] | [13] | [14] | [15]

CC(CO)(CO)C(=O)O
not listed: [12]
inactive: all other assays above

CC(O)Cn1cnc2c1c(=O)n(C)c(=O)n2C (stereo not given)
not listed: [8] | [12]
inactive: all other assays above

CCCCOCCOC(=O)c1cccnc1
not listed: [2] | [3] | [4] | [6] | [7] | [12]
inactive: all other assays above

CCC(CO)(CO)[N+](=O)[O-]
not listed: [12]
inactive: all other assays above

Nc1cccc2c(N)cccc12
inactive: [16] | [17] | [2] | [10] | [11] | [12] | [14]

Oc1cccc2[nH]ccc12
not listed: [7] | [12]
inactive: all other assays above

CC(C)N(C)C
not listed: [2] | [4] | [6] | [9] | [13] | [14] | [19] | [20]
inactive: all other assays above

CCCCCCOC(=O)CCCCC
not listed: [2] | [4] | [9] | [12] | [17] | [18]
inactive: all other assays above

CCN(CC)C(=O)/C(C#N)=C/c1cc(O)c(O)c([N+](=O)[O-])c1
not listed: [2] | [4] | [6] | [7] | [13] | [14] | [18] | [20]
inactive: all other assays above

Cc1ccc(N(CCO)CCO)cc1
not listed: [7] | [13] | [14] | [20]
inactive: all other assays above

COc1cc(OC)c2ccc(=O)oc2c1
not listed: [2] | [4] | [6] | [7] | [12] | [18]
inactive: all other assays above

CCCCCCC(O)CCCCCCCCCCC(=O)OC (stereo not given)
not listed: [2] | [4] | [13] | [15] | [16] | [20]
inactive: all other assays above

CC(C)c1ccc(C#N)cc1
not listed: [2] | [4] | [12]
inactive: all other assays above

CN(C)CC/C=C1\c2ccccc2Sc2ccc(Cl)cc21
inactive: [18] | [6] | [10] | [11] | [12] | [19]
active: [16] 29.8 µM | [1] 13.3 µM | [3] 23.7 µM

COC(=O)CC(C(C)=O)C(=O)OC (stereo not given)
not listed: [7] | [12]
inactive: all other assays above

C[C@@H]1[C@H](O)[C@@H](C)/C=C/C=C\C=C\C=C\C=C\C=C\C=C\[C@H](O[C@@H]2O[C@H](C)[C@@H](O)[C@H](N)[C@@H]2O)C[C@@H]2O[C@](O)(C[C@@H](O)C[C@@H](O)[C@H](O)CC[C@@H](O)C[C@@H](O)CC(=O)O[C@H]1C)C[C@H](O)[C@H]2C(=O)O (stereo in doubt)
inactive: [3] | [5] | [9] | [10] | [11] | [12]

CCN(CC)C(=O)N1CCN(C)CC1
not listed: [3] | [12]
inactive: all other assays above

CCCc1nc2c(C)cc(-c3nc4ccccc4n3C)cc2n1Cc1ccc(-c2ccccc2C(=O)O)cc1
not listed: [2] | [4] | [6] | [12]
inactive: all other assays above

NC(=O)CCCCC(N)=O
not listed: [2] | [4] | [12]
inactive: all other assays above

C=Cc1ccc(OC(C)=O)cc1
not listed: [2] | [4] | [7] | [12]
inactive: all other assays above

O=C(O)/C=C/c1ccc(O)c(O)c1
not listed: [6] | [8] | [12] | [17]
inactive: all other assays above

CC(=O)c1ccc[nH]1
not listed: [6] | [7] | [12]
inactive: all other assays above

COc1ccc(CCN(C)CCCN2CCc3cc(OC)c(OC)cc3CC2=O)cc1OC
not listed: [2] | [4] | [6] | [7] | [12]
inactive: all other assays above

CO[C@@H]1[C@@H](OC)[C@H](C)[C@@](O)(CC(=O)O)O[C@H]1[C@H](C)[C@H]1O[C@@]2(CC[C@@](C)([C@H]3CC[C@@](C)([C@@H]4O[C@@H]([C@H]5O[C@](C)(O)[C@H](C)C[C@@H]5C)C[C@@H]4OC4C[C@H](OC)[C@@H](OC)[C@H](C)O4)O3)O2)C[C@H](O)[C@H]1C (stereo not given in full)
active: [16] 2.98 µM | [1] 5.31 µM | [3] 9.44 µM | [5] 9.44 µM | [8] 5.96 µM | [14] 0.237 µM
inactive: [4] | [10] | [11] | [12]

Cc1oc(=O)oc1COC(=O)[C@@H]1N2C(=O)[C@@H](NC(=O)[C@H](N)c3ccccc3)[C@H]2SC1(C)C
not listed: [7] | [12]
inactive: all other assays above

O=C1CC[C@@H](C(=O)O)N1
not listed: [2] | [4] | [7] | [13] | [14] | [19] | [20]
inactive: all other assays above

FC(F)(F)C(F)(F)C(F)(F)C(F)(F)CCI
not listed: [2] | [4] | [9] | [12]
inactive: all other assays above
